# PMC7862700, “An all-to-all approach to the identification of sequence-specific readers for epigenetic DNA modifications on cytosine”
# Tests used:
# Experiment in all cases: DAPPL (digital affinity profiling via proximity ligation, sequencing); 10 mM Tris-HCl pH 7.5, 50 mM NaCl, 1 mM DTT, 4% glycerol, room temperature, 30 min; GST-TFs on glutathione beads, 16-mer random dsDNA library, 0.1% formaldehyde crosslink after washing; high values mean tight binding
# FLI1 = biological target: T1, FLI1 (Homo sapiens, UniProt Q01543 1-452); conditions: protein: recombinant; tags: N-terminal GST; dsDNA, one strand shown
# T1 sequence: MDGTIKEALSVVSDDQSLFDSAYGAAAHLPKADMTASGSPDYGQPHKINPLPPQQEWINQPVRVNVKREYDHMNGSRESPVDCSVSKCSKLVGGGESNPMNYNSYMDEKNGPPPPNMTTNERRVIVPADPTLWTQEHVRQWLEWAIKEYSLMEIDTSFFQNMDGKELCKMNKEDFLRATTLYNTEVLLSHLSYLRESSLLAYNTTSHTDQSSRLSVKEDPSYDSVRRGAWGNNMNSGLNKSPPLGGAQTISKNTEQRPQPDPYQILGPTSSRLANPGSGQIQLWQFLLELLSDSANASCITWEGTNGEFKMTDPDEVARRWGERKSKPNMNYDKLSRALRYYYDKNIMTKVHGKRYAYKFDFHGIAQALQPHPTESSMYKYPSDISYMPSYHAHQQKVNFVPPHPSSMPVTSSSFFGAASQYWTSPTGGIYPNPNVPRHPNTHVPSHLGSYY
# In short: (§1)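 Pools of DNA-barcoded human transcription factors, expressed in yeast as GST fusions on glutathione beads and combined with a tag-only sample, were incubated with 200 nmole of a 16-mer random double-stranded DNA library. Incubation took 30 min at room temperature in Tris/NaCl/DTT/glycerol buffer and was followed by washing, 0.1% formaldehyde crosslinking, proximity ligation (BsaI/T4 ligase, 1 h, 37 °C), PCR amplification and sequencing on an Illumina NextSeq500. Binding signal is the ratio of a hexamer's read frequency for a factor to its frequency for the tag-only sample.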
# ELK1 = biological target: T2, ELK1 (Homo sapiens, UniProt P19419 1-428); conditions: protein: recombinant; tags: N-terminal GST; dsDNA, one strand shown
# T2 sequence: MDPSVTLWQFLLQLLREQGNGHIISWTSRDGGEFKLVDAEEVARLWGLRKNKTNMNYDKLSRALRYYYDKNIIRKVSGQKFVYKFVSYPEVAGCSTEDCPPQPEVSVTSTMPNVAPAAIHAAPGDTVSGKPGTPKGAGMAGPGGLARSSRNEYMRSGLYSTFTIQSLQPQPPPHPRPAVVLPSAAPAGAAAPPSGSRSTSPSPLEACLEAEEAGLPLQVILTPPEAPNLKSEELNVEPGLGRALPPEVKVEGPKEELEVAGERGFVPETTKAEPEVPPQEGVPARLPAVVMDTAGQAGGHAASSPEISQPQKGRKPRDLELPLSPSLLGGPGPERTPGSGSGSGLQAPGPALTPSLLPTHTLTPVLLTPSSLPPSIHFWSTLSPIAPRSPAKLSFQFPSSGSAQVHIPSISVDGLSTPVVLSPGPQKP
# In short: as §1
# GABPA = biological target: T3, GABPA (Homo sapiens, UniProt Q06546 1-454); conditions: protein: recombinant; tags: N-terminal GST; dsDNA, one strand shown
# T3 sequence: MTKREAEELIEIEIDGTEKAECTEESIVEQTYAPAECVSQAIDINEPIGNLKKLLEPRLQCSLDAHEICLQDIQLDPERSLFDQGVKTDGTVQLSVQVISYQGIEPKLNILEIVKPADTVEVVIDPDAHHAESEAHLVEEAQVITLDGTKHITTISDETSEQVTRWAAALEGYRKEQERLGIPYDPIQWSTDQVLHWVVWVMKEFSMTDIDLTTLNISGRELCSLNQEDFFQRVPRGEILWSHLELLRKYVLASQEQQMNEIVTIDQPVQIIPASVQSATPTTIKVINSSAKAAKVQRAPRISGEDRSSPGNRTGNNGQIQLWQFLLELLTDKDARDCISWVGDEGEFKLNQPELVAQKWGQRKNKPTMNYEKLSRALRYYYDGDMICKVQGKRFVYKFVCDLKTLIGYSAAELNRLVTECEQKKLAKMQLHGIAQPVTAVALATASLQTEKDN
# In short: as §1
# ERG = biological target: T4, ERG (Homo sapiens, UniProt P11308 1-479); conditions: protein: recombinant; tags: N-terminal GST; dsDNA, one strand shown
# T4 sequence: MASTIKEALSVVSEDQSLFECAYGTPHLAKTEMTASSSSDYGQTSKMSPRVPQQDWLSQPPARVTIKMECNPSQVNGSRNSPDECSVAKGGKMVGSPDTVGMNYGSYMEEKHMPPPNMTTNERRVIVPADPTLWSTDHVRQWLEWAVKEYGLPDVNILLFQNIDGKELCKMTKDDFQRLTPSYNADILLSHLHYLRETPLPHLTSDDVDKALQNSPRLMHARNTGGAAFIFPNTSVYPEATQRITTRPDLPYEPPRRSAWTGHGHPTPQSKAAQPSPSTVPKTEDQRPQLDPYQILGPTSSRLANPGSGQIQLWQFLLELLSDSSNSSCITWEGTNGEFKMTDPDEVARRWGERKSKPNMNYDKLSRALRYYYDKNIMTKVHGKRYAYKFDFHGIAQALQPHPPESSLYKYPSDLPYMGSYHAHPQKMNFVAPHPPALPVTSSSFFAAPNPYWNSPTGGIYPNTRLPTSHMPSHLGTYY
# In short: as §1
# ELF1 = ELF1 (Homo sapiens, UniProt P32519 1-619); conditions: protein: recombinant; tags: N-terminal GST; dsDNA, one strand shown
# ELF1, sequence (P32519 whole entry): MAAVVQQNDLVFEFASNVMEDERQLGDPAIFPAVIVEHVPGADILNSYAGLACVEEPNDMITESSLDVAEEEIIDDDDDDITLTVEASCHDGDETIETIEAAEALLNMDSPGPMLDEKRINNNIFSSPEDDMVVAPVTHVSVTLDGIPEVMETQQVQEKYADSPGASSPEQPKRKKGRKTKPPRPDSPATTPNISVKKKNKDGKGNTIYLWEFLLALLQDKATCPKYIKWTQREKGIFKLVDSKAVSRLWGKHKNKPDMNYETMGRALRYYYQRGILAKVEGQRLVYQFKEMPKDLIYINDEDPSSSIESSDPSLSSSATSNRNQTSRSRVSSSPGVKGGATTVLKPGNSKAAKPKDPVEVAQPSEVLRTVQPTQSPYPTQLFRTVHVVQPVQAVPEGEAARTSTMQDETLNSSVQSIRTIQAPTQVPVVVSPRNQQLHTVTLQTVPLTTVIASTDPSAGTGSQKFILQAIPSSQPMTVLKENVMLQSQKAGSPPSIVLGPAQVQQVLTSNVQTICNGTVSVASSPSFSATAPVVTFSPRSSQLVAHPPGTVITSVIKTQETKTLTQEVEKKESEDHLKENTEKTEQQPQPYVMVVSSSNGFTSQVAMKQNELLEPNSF
# In short: as §1
# EHF = biological target: T5, EHF (Homo sapiens, UniProt Q9NZC4 1-300); conditions: protein: recombinant; tags: N-terminal GST; dsDNA, one strand shown
# T5 sequence: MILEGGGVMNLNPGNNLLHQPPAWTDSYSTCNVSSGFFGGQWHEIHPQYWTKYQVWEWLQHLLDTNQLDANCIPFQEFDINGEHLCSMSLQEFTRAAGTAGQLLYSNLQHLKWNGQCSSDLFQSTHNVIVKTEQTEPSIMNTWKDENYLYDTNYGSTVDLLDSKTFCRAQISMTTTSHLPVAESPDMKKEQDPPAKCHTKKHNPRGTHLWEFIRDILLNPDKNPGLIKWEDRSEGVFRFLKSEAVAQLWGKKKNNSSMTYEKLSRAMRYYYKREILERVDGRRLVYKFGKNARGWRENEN
# In short: as §1
# SPIB = SPIB (Homo sapiens, UniProt Q01892 1-262); conditions: protein: recombinant; tags: N-terminal GST; dsDNA, one strand shown
# SPIB, sequence (Q01892 whole entry): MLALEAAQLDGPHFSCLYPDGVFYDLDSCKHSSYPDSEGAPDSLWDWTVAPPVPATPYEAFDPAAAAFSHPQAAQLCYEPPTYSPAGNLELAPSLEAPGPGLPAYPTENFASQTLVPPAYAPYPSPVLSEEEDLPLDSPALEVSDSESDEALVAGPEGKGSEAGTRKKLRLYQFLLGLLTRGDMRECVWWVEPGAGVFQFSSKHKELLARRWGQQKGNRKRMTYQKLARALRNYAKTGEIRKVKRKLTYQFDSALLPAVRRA
# In short: as §1
# ELK3 = biological target: T6, ELK3 (Homo sapiens, UniProt P41970 1-407); conditions: protein: recombinant; tags: N-terminal GST; dsDNA, one strand shown
# T6 sequence: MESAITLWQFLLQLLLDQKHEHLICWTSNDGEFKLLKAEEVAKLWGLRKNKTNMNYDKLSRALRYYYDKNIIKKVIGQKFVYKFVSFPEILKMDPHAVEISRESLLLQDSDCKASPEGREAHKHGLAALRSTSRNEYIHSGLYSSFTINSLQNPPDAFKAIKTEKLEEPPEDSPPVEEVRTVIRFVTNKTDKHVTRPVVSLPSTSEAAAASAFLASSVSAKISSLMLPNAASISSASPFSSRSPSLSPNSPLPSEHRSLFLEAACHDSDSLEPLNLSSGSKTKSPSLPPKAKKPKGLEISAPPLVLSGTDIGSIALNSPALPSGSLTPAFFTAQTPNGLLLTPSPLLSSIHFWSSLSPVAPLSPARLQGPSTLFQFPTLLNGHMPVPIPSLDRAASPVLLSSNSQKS
# In short: as §1
# FEV = biological target: T7, FEV (Homo sapiens, UniProt Q99581 1-238); conditions: protein: recombinant; tags: N-terminal GST; dsDNA, one strand shown
# T7 sequence: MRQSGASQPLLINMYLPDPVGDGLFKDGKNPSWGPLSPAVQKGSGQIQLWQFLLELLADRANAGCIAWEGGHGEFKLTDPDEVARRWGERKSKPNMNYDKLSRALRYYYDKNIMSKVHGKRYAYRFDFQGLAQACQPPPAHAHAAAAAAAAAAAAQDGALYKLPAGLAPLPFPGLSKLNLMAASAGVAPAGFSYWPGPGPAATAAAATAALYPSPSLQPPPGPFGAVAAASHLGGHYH
# In short: as §1
# ETV5 = ETV5 (Homo sapiens, UniProt P41161 1-510); conditions: protein: recombinant; tags: N-terminal GST; dsDNA, one strand shown
# ETV5, sequence (P41161 whole entry): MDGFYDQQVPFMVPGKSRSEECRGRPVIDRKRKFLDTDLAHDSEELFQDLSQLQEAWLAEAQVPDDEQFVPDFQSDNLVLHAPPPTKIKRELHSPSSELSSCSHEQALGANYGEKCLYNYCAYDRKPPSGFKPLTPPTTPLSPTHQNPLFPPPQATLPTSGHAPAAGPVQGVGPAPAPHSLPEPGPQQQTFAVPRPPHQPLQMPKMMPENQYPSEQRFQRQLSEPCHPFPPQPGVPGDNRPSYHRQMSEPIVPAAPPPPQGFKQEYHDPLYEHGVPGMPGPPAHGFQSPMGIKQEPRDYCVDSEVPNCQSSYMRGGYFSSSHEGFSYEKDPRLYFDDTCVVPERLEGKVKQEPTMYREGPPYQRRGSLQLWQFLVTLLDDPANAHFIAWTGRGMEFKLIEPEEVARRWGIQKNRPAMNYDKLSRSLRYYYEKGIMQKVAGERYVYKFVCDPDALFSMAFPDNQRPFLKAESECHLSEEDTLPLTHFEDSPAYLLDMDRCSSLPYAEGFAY
# In short: as §1
# HSF1 = HSF1 (Homo sapiens, UniProt Q00613 1-529); conditions: protein: recombinant; tags: N-terminal GST; chain copies: 3; dsDNA, one strand shown
# HSF1, sequence (Q00613 whole entry): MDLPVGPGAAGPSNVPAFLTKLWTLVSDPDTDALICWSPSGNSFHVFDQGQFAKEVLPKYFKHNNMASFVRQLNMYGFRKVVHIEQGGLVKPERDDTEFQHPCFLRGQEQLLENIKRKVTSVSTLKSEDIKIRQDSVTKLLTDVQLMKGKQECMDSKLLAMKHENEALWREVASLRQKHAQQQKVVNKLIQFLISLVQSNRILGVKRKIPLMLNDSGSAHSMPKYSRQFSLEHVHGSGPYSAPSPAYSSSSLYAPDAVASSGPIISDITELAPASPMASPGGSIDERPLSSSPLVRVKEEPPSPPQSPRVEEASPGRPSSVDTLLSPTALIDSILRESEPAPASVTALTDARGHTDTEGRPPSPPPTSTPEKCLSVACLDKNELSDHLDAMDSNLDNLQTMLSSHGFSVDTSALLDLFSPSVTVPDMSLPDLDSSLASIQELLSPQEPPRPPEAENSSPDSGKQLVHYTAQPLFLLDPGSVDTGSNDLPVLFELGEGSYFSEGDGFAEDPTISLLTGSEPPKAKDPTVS
# In short: as §1
# SPIC = biological target: T8, SPIC (Homo sapiens, UniProt Q8N5J4 1-248); conditions: protein: recombinant; tags: N-terminal GST; dsDNA, one strand shown
# T8 sequence: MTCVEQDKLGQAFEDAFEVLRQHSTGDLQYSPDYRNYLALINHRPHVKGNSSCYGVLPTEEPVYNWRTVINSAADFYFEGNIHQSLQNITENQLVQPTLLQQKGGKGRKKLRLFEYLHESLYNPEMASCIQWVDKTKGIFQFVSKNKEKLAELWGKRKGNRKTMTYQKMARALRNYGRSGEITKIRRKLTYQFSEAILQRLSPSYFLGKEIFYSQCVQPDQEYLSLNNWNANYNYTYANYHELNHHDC
# In short: as §1
# ELF4 = ELF4 (Homo sapiens, UniProt Q99607 1-663); conditions: protein: recombinant; tags: N-terminal GST; dsDNA, one strand shown
# ELF4, sequence (Q99607 whole entry): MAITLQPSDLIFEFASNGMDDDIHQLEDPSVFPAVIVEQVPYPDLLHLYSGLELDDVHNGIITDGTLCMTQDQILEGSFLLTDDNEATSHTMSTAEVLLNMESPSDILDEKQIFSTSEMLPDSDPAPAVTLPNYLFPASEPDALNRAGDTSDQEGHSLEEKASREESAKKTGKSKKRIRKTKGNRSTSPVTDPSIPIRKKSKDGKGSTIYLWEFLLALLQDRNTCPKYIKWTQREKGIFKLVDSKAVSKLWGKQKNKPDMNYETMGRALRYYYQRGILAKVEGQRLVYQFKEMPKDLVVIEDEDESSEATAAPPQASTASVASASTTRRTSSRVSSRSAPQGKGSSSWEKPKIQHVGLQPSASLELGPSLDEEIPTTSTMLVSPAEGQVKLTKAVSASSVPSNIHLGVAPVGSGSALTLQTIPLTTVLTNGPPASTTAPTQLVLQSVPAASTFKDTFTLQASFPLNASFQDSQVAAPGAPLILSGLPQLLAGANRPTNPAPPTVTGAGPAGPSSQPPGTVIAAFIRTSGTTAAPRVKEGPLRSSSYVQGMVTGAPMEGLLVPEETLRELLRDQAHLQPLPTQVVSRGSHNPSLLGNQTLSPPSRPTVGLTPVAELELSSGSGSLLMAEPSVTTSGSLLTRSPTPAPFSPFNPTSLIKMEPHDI
# In short: as §1
# ELK4 = biological target: T9, ELK4 (Homo sapiens, UniProt P28324-2 1-405); conditions: protein: recombinant; tags: N-terminal GST; dsDNA, one strand shown
# T9 sequence: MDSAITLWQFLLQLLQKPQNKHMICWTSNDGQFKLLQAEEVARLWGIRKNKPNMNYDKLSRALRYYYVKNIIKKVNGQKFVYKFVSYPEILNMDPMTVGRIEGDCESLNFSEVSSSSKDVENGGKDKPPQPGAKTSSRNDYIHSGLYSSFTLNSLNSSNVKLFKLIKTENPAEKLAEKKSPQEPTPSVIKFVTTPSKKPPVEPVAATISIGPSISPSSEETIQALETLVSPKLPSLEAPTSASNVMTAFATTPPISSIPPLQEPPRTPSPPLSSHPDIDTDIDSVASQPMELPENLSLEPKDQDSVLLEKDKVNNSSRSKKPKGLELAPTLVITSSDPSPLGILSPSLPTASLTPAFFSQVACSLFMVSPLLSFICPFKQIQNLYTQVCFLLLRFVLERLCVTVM
# In short: as §1
# ETV2 = biological target: T10, ETV2 (Homo sapiens, UniProt O00321 1-342); conditions: protein: recombinant; tags: N-terminal GST; dsDNA, one strand shown
# T10 sequence: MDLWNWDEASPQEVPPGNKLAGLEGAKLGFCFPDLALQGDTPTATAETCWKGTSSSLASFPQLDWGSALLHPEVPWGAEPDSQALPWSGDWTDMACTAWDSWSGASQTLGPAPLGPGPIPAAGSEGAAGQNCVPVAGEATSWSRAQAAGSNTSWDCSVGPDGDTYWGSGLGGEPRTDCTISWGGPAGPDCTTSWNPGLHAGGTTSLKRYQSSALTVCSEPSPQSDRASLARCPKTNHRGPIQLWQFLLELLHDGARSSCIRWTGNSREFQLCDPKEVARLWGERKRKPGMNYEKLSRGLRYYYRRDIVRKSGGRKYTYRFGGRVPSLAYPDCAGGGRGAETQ
# In short: as §1
# ELF3 = biological target: T11, ELF3 (Homo sapiens, UniProt P78545 1-371); conditions: protein: recombinant; tags: N-terminal GST; dsDNA, one strand shown
# T11 sequence: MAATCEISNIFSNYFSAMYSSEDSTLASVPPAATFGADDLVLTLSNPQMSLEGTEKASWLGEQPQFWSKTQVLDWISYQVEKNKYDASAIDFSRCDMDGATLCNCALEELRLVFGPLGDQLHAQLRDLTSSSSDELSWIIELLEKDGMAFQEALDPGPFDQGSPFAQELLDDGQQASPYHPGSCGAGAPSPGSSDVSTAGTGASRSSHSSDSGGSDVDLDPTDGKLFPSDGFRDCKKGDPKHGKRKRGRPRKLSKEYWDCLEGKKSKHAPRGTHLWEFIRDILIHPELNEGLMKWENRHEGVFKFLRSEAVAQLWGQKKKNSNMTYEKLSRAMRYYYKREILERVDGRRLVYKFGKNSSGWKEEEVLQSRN
# In short: as §1
# CRX = CRX (Homo sapiens, UniProt O43186 1-299); conditions: protein: recombinant; tags: N-terminal GST; dsDNA, one strand shown
# CRX, sequence (O43186 whole entry): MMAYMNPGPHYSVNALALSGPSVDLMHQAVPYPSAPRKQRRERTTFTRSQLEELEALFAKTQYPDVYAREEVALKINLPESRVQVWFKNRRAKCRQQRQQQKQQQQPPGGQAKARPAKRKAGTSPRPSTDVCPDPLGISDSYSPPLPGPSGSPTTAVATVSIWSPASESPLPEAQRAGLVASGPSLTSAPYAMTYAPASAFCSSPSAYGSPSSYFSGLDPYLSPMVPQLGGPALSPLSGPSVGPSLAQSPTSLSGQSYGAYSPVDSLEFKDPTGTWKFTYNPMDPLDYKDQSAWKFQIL
# In short: as §1
# ETV1 = ETV1 (Homo sapiens, UniProt P50549 1-477); conditions: protein: recombinant; tags: N-terminal GST; dsDNA, one strand shown
# ETV1, sequence (P50549 whole entry): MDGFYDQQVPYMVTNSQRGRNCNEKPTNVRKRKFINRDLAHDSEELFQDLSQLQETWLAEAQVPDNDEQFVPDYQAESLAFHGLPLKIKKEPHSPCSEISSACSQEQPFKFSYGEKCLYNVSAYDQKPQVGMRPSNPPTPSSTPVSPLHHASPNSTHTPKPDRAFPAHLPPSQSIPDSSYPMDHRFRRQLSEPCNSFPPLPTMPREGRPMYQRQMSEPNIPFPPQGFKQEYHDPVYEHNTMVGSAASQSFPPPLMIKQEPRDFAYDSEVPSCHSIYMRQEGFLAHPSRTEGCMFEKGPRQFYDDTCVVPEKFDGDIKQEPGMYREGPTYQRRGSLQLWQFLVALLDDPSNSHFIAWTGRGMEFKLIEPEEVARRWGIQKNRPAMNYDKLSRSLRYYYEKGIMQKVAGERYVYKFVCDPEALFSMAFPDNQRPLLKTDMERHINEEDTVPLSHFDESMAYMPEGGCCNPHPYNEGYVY
# In short: as §1
sequence,measurement,setting,value
TTAGTA,binding signal,FLI1,"1.23 fold enrichment (6-mer frequency, TF over GST control)"
same,binding signal,ELK1,"1.13 fold enrichment (6-mer frequency, TF over GST control)"
same,binding signal,GABPA,"1.21 fold enrichment (6-mer frequency, TF over GST control)"
same,binding signal,ERG,"1.21 fold enrichment (6-mer frequency, TF over GST control)"
same,binding signal,ELF1,"1.12 fold enrichment (6-mer frequency, TF over GST control)"
same,binding signal,EHF,"1.08 fold enrichment (6-mer frequency, TF over GST control)"
same,binding signal,SPIB,"1.06 fold enrichment (6-mer frequency, TF over GST control)"
same,binding signal,ELK3,"1.08 fold enrichment (6-mer frequency, TF over GST control)"
same,binding signal,FEV,"1.05 fold enrichment (6-mer frequency, TF over GST control)"
same,binding signal,ETV5,"1.15 fold enrichment (6-mer frequency, TF over GST control)"
same,binding signal,HSF1,"1.68 fold enrichment (6-mer frequency, TF over GST control)"
same,binding signal,SPIC,"1.16 fold enrichment (6-mer frequency, TF over GST control)"
same,binding signal,ELF4,"1.1 fold enrichment (6-mer frequency, TF over GST control)"
same,binding signal,ELK4,"1.12 fold enrichment (6-mer frequency, TF over GST control)"
same,binding signal,ETV2,"1.22 fold enrichment (6-mer frequency, TF over GST control)"
same,binding signal,ELF3,"1.15 fold enrichment (6-mer frequency, TF over GST control)"
same,binding signal,CRX,"2.39 fold enrichment (6-mer frequency, TF over GST control)"
same,binding signal,ETV1,"1.11 fold enrichment (6-mer frequency, TF over GST control)"
